From PubChem BioAssay (NCI)
About 83,000 compounds went through this panel and 20% of them were active in at least one assay; those are over-represented in the sample as a whole.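 Growth was measured after 48 h exposure to one concentration of compound in 96-well plates. Values under 10 count as active.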 Activity calls are given as the source filed them.

System: UACC-257 melanoma
Assay: NCI-60 one-dose screen, 48 h (100 = growth as untreated, 0 = no growth, -100 = all killed)
Settings: 10 µM

Structure (SMILES) | growth
CS(=O)(=O)c1ccc(-c2nn(-c3ccccc3)cc2/C=C/C(=O)c2ccc(Br)cc2)cc1 | 96.3% (inactive)
O=C(NCCCNc1cc(-c2cn(-c3ccccc3)nc2-c2cccc(O)c2)ccn1)Nc1ccc(F)cc1 | -51.9% (active)
CN1C(=O)N(C)C2C1NN=c1s/c(=C\c3ccccn3)c(=O)n12 (stereo unspecified) | 96.4% (inactive)
Fc1ccc(-c2cc3nc(C(Cl)Cl)nc(-c4cccs4)n3n2)cc1 | 46.2% (inactive)
COc1ccc([C@H]2c3[nH]c4ccccc4c3C[C@@H]3C(=O)N(C4CCN(Cc5ccccc5)CC4)CC(=O)N23)c(OC)c1 | 94.5% (inactive)
Cn1ccnc1C(=O)/C=C/c1ccc(C(=O)Nc2ccc(NC(=O)CCNC(=O)c3csc(Br)n3)cc2)cc1 | 88.6% (inactive)
Cc1nn(-c2ccccc2)cc1/C=N/Nc1nc(Nc2ccccc2)nc(Nc2ccc(S(N)(=O)=O)cc2)n1 | 55.3% (inactive)
COCCC[C@H]1O[C@@](O)([C@H](C)[C@@H]2CC(OC)C(O)/C=C(C)/C=C(C)/C=C(\C)C(OC3O[C@@H](C)[C@H](O)C(O)[C@@H]3O)C(C)/C=C(C)/C=C(OC)/C=C(\C)C(=O)O2)C(OC)C(O)[C@]1(C)O[C@H]1C[C@@H](O)[C@H](O[C@H]2C[C@](C)(O)[C@H](O)C(C)O2)C(C)O1 (stereo partly specified) | 3.39% (active)
COc1ccc(N2C(=O)c3cc(OC)c(OC)cc3NC2SCc2ccccc2)cc1 (stereo unspecified) | 105% (inactive)
Cc1cc2nc(C(Cl)Cl)nc(-c3ccco3)n2n1 | 92.9% (inactive)
COc1ccc(S(=O)(=O)NCCCNc2nccc(-n3cnc4ccccc43)n2)cc1 | 100% (inactive)
